Most compounds without a hit are left out; they make up all but 7.3% or so of the library.
HCMV antiviral – human cytomegalovirus inhibition. activity change, negative = inhibition, % at 57.5 µM. AID 1259415. HFF cells, HCMV-luciferase reporter, 72 h; stronger effect = lower value. actives 4.5% (n = 410,000); in the data active = activity change below about -60%; inconclusive = no clear call, values can overlap the other calls; inactive = above about -39%
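Two-dose cell screen: HFF monolayers treated with compounds and infected with luciferase-expressing HCMV at 1 PFU/cell, 72 h at 37C, then lysed for luciferase measurement.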
AmpC detergent – AmpC beta-lactamase inhibition with detergent present; P00811; AmpC hydrolysis of nitrocefin, absorbance 480 nm, 0.01% Triton; Potency, µM (series often up to 114 µM), for inactives: at the top dose activity change, negative = inhibition, hits mostly inhibitors; actives 0.041% (n = 370,000); AID 485294;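 note: potency is the fitted concentration of half-maximal effect; 0% = no-compound wells and -100% = no-enzyme wells; nearly all actives have a fitted effect of over 25% in size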
Target sequence (P00811 whole entry, looked up): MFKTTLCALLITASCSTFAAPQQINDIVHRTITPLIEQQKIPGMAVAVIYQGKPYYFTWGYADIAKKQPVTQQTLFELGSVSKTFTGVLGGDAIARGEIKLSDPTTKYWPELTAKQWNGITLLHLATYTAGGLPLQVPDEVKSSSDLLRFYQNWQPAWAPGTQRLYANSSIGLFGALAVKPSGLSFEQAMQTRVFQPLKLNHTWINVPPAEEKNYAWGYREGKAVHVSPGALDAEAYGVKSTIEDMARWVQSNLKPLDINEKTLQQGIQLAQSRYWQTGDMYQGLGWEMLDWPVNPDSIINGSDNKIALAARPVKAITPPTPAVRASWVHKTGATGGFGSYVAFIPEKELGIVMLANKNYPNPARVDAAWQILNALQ
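20 mM phosphate pH 7.0 + 0.01% (detergent screen) or 0.0001% Triton X-100; 5.3 nM AmpC reagent; cpd preinc 15 min RT; nitrocefin (800 uM stock) to start; A480 q20 s × 4 min; Activity was normalised to no-enzyme and no-compound control wells.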
AmpC inh no detg – AmpC beta-lactamase inhibition without detergent; P00811; AmpC nitrocefin hydrolysis, absorbance 480 nm, 0.0001% Triton; Potency, µM (doses to about 57.1 µM), for the others: at the highest dose activity change, negative = inhibition, hits mostly inhibitors; actives 0.52% (n = 330,000);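 note: potency is the fitted concentration of half-maximal effect; plate controls were no compound for no effect and no enzyme for full effect; nearly all actives have a fitted effect of over 20% in size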
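20 mM phosphate pH 7.0 + 0.01% (detergent screen) or 0.0001% Triton X-100; 5.3 nM AmpC reagent; cpd preinc 15 min RT; nitrocefin (800 uM stock) to start; A480 q20 s × 4 min; Activity was normalised to no-enzyme and no-compound control wells.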
FMDV antiviral – blocks foot and mouth disease virus | FMDV antiviral cell-based qHTS | Potency, µM (titrated, usually from 57.9 µM), for inactives: top-dose activity change, negative = inhibition, hits mostly inhibitors | actives 1.2% (n = 410,000) | AID 1159524; calls by dose curve; tested in HEK293T cells; note: read-out not given here; potency is the fitted concentration of half-maximal effect; nearly all actives have a fitted effect of over 45% in size
HCV inhibitor – inhibitors of hepatitis C virus infection; Huh7.5.1 HCVcc-Cre infection, luciferase reporter, 44 h; Potency, µM (series often up to 41.8 µM), without a hit: at the highest dose activity change, negative = inhibition, hits mostly inhibitors; actives 3.4% (n = 340,000); note: potency is the fitted concentration of half-maximal effect
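Cells (1,000/well) were plated 4 h before compound, then infected with HCVcc-Cre virus (~0.5 moi). After 44 h further culture, infection was read as luciferase luminescence following a 15 min substrate incubation at room temperature.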
* hit, by the source's call; ? = inconclusive; . = not tested or not shown; + = active, no number; [ ] = dose if it differs, or a comment. Unless noted, calls come from the whole dose curve; as a rule, active = well fitted curve in the direction sought with a large enough effect; inconclusive = small, poorly fitted or top-dose-only effect, or another doubt; inactive = no such curve, though single readings can be large; an effect the other way counts as inactive or inconclusive. Unless noted, % is set by controls: 0 for no effect and ±100 for the full control effect.

SMILES	HCMV antiviral	AmpC detergent	AmpC inh no detg	FMDV antiviral	HCV inhibitor
COc1cccc(/C=N/n2c(-c3ccco3)nc3ccccc3c2=O)c1	-64*	-13%	24%	?	?
Cc1nc(Nc2cccc(O)c2)c2oc3ccccc3c2n1	78	-7%	-28%	-23%	13µM*
COc1ccccc1N1CCN(CCCNC(=O)Cn2ncc3c([nH]c4ccccc43)c2=O)CC1	-27	-10%	32%	-15%	-16%
O=C(Nc1cccc([N+](=O)[O-])c1)c1ccccc1	-26	-7%	-18%	20%	?
Cc1c(C(=O)N2CCCCC2)sc2ncnc(NCCc3ccccn3)c12	.	.	.	-18%	.
Cc1ccc(C(=O)O/N=C/c2c(N3CCOCC3)n(C)c3ccccc23)cc1	-100*	-15%	-3%	-5%	6.3µM*
O=C1CCCCC1Sc1nnc(-c2ccc3c(c2)OCO3)o1 (stereo not drawn)	?	?	-14%	4µM*	-1%
c1ccc(N2CCN(c3nc(NCc4ccco4)c4ccccc4n3)CC2)cc1	-6	?	-26%	28µM*	1µM*
Cc1nnc(SCCC(=O)Nc2ccccc2Cl)o1	-3	4%	1%	-8%	25%
CCS(=O)(=O)c1ncc(Cl)c(C(=O)NCc2ccc(OC)cc2)n1	-97*	8%	.	25µM*	.
CCOc1ccc(N2CC(C(=O)Nc3cccc(S(=O)(=O)N4CCCC4)c3)CC2=O)cc1 (stereo not drawn)	2	?	3%	-6%	10µM*
CCOC(=O)[C@]12Cc3cc(OC)ccc3[C@H]1N(C1CCCCC1)C(=O)c1cc(OC)ccc12	-98*	.	.	13µM*	.
Cc1cc(C)cc(N2C(=O)C=CC2=O)c1	-19	.	.	?	?
COc1cc(NC(=O)CN2CCN(CC(=O)Nc3ccccc3OC)CC2)cc(OC)c1	54	0%	161%	?	0%
C#Cc1ccc(CN2CCC(C(=O)Nc3ccc(Oc4ccccc4)nc3)CC2)cc1	+	-11%	47%	?	4.5µM*
CC(C)(C)OC(=O)NCCCCCNC(=O)c1nc[nH]c1C(=O)NCCCCCNC(=O)OC(C)(C)C	-75*	.	171%	13µM*	10µM*
Cc1cccn2c(=O)c3cc(C(=O)NCCc4ccccc4)c(=N)n(Cc4ccco4)c3nc12	?	-11%	11%	-5%	?
Cc1cccc(N2CCN(CCNC(=O)Nc3ccc(Cl)cc3)CC2)c1C	-99*	6%	.	0%	.
CS(=O)(=O)N1Cc2cc(C(=O)NCC3CCCCC3)nc(-c3cccc(-c4cccnc4)c3)c2[C@H]1CCO	-9	.	.	-28%	.
CC1OC(CCc2cccc(Cl)c2)Cc2[nH]c(=S)[nH]c(=O)c21 (stereo not drawn)	-27	.	.	0%	.
COc1ccccc1N(C(=O)c1ccco1)C(C(=O)NC1CCCC1)c1cccs1 (stereo not drawn)	-4	-2%	0%	9%	-10%
Cc1ccccc1C(=O)N(Cc1cccs1)C1CCS(=O)(=O)C1 (stereo not drawn)	-84*	-8%	-9%	-12%	-1%
Nc1c(C(=O)NCc2ccco2)c2nc3ccccc3nc2n1CCN1CCOCC1	-94*	4%	110%	-21%	8%
CCOC(=O)c1nn(-c2ccc(OC)cc2)c(=O)c2c(N)scc12	-9	?	?	-22%	-23%
N#CC(C#N)=NNc1ccc(-n2ccc(C(F)(F)F)n2)cc1	-97*	4%	-36%	?	4µM*
SMILES	HCMV antiviral	AmpC detergent	AmpC inh no detg	FMDV antiviral	HCV inhibitor
Cc1cccc(-n2ncc3c2CCCC3NC(=O)c2ccc[n+]([O-])c2)c1C (stereo not drawn)	?	-10%	14%	-26%	13µM*
CC1Sc2n(c3ccccc3[n+]2C)N=C1c1ccccc1 (stereo not drawn)	-97*	1%	-15%	?	-17%
CCCn1c(SCC(=O)C(C)(C)C)nc2ccccc21	-67*	?	-17%[11.4 µM]	5%	1%
COc1ccc(CCN(C)Cc2nc(-c3cnccn3)no2)cc1OC	9	-2%	4%	5.6µM*	8%
COc1ccccc1NC(c1cccnc1)c1ccc2cccnc2c1O (stereo not drawn)	-2	?	-23%	-30%	?
CC1CN=C(c2ccc(Cl)cc2)c2c3ccc(C(F)(F)F)cc3nn21 (stereo not drawn)	47	.	.	.	.
O=C(CSC1=NNC(c2ccccn2)S1)Nc1ccc(C(F)(F)F)cc1 (stereo not drawn)	-75*	12%	-45%	-15%	-2%
S=C(NCc1ccccc1Cl)Nc1ccccc1Cl	-9	-11%	-40%	34%	-20%
COC(=O)c1ccccc1NC(=O)CCc1c(C)nc2c(c(C)nn2-c2ccccc2)c1C	10	16%	.	-20%	.
CC1Sc2ccc(S(=O)(=O)CCC(=O)N3CCCCC3)cc2NC1=O (stereo not drawn)	-27	0%	-10%	41%	0%
N=c1c(C(=O)NCc2ccc(F)cc2)cc2c(=O)n3ccccc3nc2n1Cc1ccco1	32	2%	-30%	?	1µM*
CC(=O)N1CCCc2cc(S(=O)(=O)N3CCC(C(=O)NC4CCC(C)CC4)CC3)ccc21 (stereo not drawn)	-5	-4%	.	-8%	.
Cn1cnc([N+](=O)[O-])c1S(=O)(=O)c1ccc(Cl)cc1	333	?	-48%	14µM*	?
O=C1NC(=S)N/C1=C/c1cc2c(cc1[N+](=O)[O-])OCO2	-80*	0%	-12%	-20%	-4%
Cc1ccc2nc(N(CCN(C)C)C(=O)/C=C/c3cccs3)sc2c1	?	-1%	141%	-16%	?
CC(Sc1nnc2c(n1)[nH]c1ccccc12)C(=O)NC1CCCCC1 (stereo not drawn)	-30	0%	-22%	?	5.6µM*
Cc1oc(-c2ccccc2)nc1CS(=O)CC(=O)NC1CCCC1 (stereo not drawn)	29	-5%	-15%	4%	5%
COc1ccc(OC)c(CCNC(=O)c2cc3c(=O)n(C)c4ccccc4c3n2C)c1	-105*	6%	.	?	.
CCCCc1c(-c2ccccc2OC)ncn1CCc1ccc(Cl)cc1	-12	.	.	?	.
O=[N+]([O-])c1cccc(/C=C/c2ccccn2)c1	49	-11%	1%	32%	13µM*
O=C(O)c1ccccc1NC(c1ccccc1)c1ccc2cccnc2c1O (stereo not drawn)	-31	.	.	?	?

Screening data from PubChem.
